From PubChem
MCF10A rerep = inducers of DNA re-replication in MCF 10A breast cells; MCF 10A DNA re-replication, Hoechst nuclear intensity, 48 h; Potency, µM (series often up to 46.1 µM), for inactives: at the top dose activity, positive = re-replication, hits mostly activators; 350,000 compounds, 2.9% hits; AID 624296; note: % of control where 0% means no effect; nearly all actives have a fitted effect of over 50% in size
SW480 rereplic = inducers of DNA re-replication in SW480 colon cancer cells; SW480 DNA re-replication, Hoechst DNA content imaging, 48 h; Potency, µM (titrated, usually from 46.1 µM), without a hit: at the top dose re-replication activation, most hits filed as activators; 340,000 compounds, 1.8% hits; AID 624297; note: % of control where 0% means no effect; nearly all actives have a fitted effect of over 55% in size
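Image-based read-out: total Hoechst fluorescence of nuclei (405 nm excitation, 500-530 nm emission), with hits raising the fraction of high-intensity nuclei. SW480 colon cells incubated 48 hr with compounds at 37 C.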
KB-3-1 cytotox = KB-3-1 parental cell cytotoxicity | KB-3-1 viability, CellTiter-Glo ATP luminescence, 72 h | Potency, µM (top dose mostly 46.1 µM), actives largely listed as cytotoxic | 400,000 compounds, 1.4% hits; note: % is set by controls: 0 for no effect and ±100 for the full control effect; nearly all actives have a fitted effect of over 60% in size
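KB-3-1 cells, DMEM (no phenol red) + 10% FBS; compound by pin transfer, 72 h, 37 °C. Readout: CellTiter-Glo luminescence after 10 min. Data normalized, curve-fitted.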
KB-V1 MDR tox = kills drug-selected multidrug resistant KB-V1 cells; Potency, µM (top dose mostly 46.1 µM), hits mostly cytotoxic; AID 1347076; KB-V1 MDR cells viability, CellTiter-Glo, 72 h; 400,000 compounds, 3.4% hits; note: % is set by controls: 0 for no effect and ±100 for the full control effect; nearly all actives have a fitted effect of over 60% in size
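Cytotoxicity toward P-gp-expressing KB-V1 cells was determined as loss of CellTiter-Glo luminescence after 72 h at 37 degrees C. Compounds were tested in quantitative HTS format across a concentration range, with curves fitted to normalized data.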
PTAP TSG101 blk = blocks PTAP/TSG101 interaction to inhibit HIV-1 budding. 340,000 tested, under 10 active. AID 493005. Fluorescence polarization, FITC-PTAP peptide / Tsg101 binding. Potency, µM (highest dose often 115 µM), inactives show at the top dose activity change, negative = inhibition, usual class: inhibitors. Q99816; active = well fitted inhibition curve with a large enough effect in the main read-out, with a control signal flat, not every such curve was filed as active; inconclusive = small, poorly fitted or top-dose-only effect, or effect the other way, or a change in a side signal; inactive = no such curve, though single readings can be large or run the other way; note: % of control where 0% means no effect
Target sequence (Q99816 whole entry, looked up): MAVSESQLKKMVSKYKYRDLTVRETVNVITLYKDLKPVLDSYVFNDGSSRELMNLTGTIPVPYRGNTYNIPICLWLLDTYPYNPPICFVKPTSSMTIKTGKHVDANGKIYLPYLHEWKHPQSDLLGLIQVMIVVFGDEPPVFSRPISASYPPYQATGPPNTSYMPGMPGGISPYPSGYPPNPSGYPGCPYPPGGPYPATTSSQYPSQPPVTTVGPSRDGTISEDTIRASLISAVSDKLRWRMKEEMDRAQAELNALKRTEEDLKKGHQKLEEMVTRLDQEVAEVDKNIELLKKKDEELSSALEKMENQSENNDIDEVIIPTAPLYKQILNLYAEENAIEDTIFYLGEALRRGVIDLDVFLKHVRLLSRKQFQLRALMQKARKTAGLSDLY
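Fluorescence polarization binding of Tsg101 binding domain (10 uM final) to FITC-labeled PTAP peptide (50 nM final) in HEPES pH 7.5 buffer with NaCl, Tween 20, EDTA, TCEP. Compounds added before peptide; binding 20 min at RT.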
RGS4 inhibitor = blocks human RGS4-accelerated GTP hydrolysis; P49798; Transcreener GDP fluorescence polarization, RGS4-accelerated GTP hydrolysis; Potency, µM (titrated, usually from 114 µM), for inactives: top-dose activity change, negative = inhibition, most hits filed as inhibitors; 390,000 compounds, 0.039% hits; AID 504845; note: % is set by controls: 0 for no effect and ±100 for the full control effect; nearly all actives have a fitted effect of over 75% in size
Target sequence (P49798 whole entry, looked up): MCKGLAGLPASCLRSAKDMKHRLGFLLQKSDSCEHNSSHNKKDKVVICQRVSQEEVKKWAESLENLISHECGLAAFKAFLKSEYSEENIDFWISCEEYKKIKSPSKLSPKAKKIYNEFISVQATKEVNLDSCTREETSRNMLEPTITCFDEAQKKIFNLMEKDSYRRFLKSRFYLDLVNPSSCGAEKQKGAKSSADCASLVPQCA
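MLSMR compounds (23 nl, pin-transferred) preincubated 10 min at room temperature with a 500nM (2x) first reagent, then RGS4 at 900nM (2x) plus Transcreener GDP mix added; fluorescence polarization (620/688 nm) read before and after 90 min at 30 °C.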
Active calls of the source: *; [ ] = remark or other dose. Most compounds without a hit are left out; they make up all but 6.6% or so of the library. Unless noted, calls come from the whole dose curve; as a rule, active = well fitted curve in the direction sought with a large enough effect; inconclusive = small, poorly fitted or top-dose-only effect, or another doubt; inactive = no such curve, though single readings can be large; an effect the other way counts as inactive or inconclusive. Potency is the fitted concentration of half-maximal effect.

How did CC(=O)Oc1ccc(C(=O)Nc2ccccc2NC(=O)c2ccc(OC(C)=O)cc2)cc1 do in these assays?
MCF10A rerep: 8%; SW480 rereplic: -8%; KB-3-1 cytotox: inactive; KB-V1 MDR tox: inactive; PTAP TSG101 blk: -4%; RGS4 inhibitor: 9%

Results for COc1cc(C(=O)OCC(C)=O)ccc1OCc1c(C)noc1C ?
MCF10A rerep: 21µM*; SW480 rereplic: 16µM*; KB-3-1 cytotox: 15µM*; KB-V1 MDR tox: inconclusive; PTAP TSG101 blk: -1%; RGS4 inhibitor: -4%

How did COc1ccc(CCNC(=O)c2ccc3c(c2)CCN3S(=O)(=O)c2ccc(C)cc2)cc1OC do in these assays?
KB-3-1 cytotox: inactive; KB-V1 MDR tox: inactive; RGS4 inhibitor: -35%

Results for Cc1ccc(C2=Nc3ccccc3N(CC(=O)Nc3ccccc3F)C(=O)C2)cc1C ?
KB-3-1 cytotox: inactive; KB-V1 MDR tox: inconclusive; RGS4 inhibitor: -6%

How did COCc1c(Br)c(C)nc(OCC(=O)N/N=C/c2ccco2)c1C#N do in these assays?
MCF10A rerep: 12%; SW480 rereplic: -8%; KB-3-1 cytotox: inactive; KB-V1 MDR tox: inactive; PTAP TSG101 blk: -10%; RGS4 inhibitor: 9%[11.4 µM]

What do the screens show for `S=c1nc[nH]c2c1ncn2C1CCCO1` (configuration not stated)?
MCF10A rerep: inconclusive; SW480 rereplic: -1%; KB-3-1 cytotox: 4.1µM*; KB-V1 MDR tox: inconclusive; PTAP TSG101 blk: 3%; RGS4 inhibitor: inconclusive

Results for O=C(Nc1cccc(Cl)c1N1CCCCC1)c1ccc2c(c1)OCCO2 ?
MCF10A rerep: inconclusive; SW480 rereplic: 0%; KB-3-1 cytotox: inactive; KB-V1 MDR tox: inactive; PTAP TSG101 blk: -4%; RGS4 inhibitor: -7%

What do the screens show for `CC(C)OCCCNC(=O)CN1C(=O)c2cccnc2Sc2ccccc21`?
KB-3-1 cytotox: inactive; KB-V1 MDR tox: inactive; RGS4 inhibitor: 6%

What do the screens show for `CCOC(=O)c1c(C)n(C)c2ccc(OC)c(NC(=O)CCN3CCSCC3)c12`?
MCF10A rerep: 13%; SW480 rereplic: 2%; KB-3-1 cytotox: inactive; KB-V1 MDR tox: 13µM*; PTAP TSG101 blk: -1%; RGS4 inhibitor: 18%

Results for CC(=O)c1sc(NC(=O)CCS(=O)(=O)c2ccccc2)nc1C ?
MCF10A rerep: 2.9µM*; SW480 rereplic: 4.6µM*; KB-3-1 cytotox: inconclusive; KB-V1 MDR tox: inactive; PTAP TSG101 blk: -6%; RGS4 inhibitor: 19%

Results for CCOc1ccc2[nH]c(=O)c(CN(CC3COCCO3)C(=O)c3ccco3)cc2c1 (configuration not stated) ?
MCF10A rerep: 0%; SW480 rereplic: -4%; KB-3-1 cytotox: inactive; KB-V1 MDR tox: inactive; PTAP TSG101 blk: -4%; RGS4 inhibitor: 20%

How did CN(C)CCNC(=O)COc1ccc(C23CC4CC(CC(C4)C2)C3)cc1 do in these assays?
MCF10A rerep: 16µM*; SW480 rereplic: inconclusive; KB-3-1 cytotox: inconclusive; KB-V1 MDR tox: inactive; PTAP TSG101 blk: -1%; RGS4 inhibitor: 5%

How did O=C(CCSc1ccccc1)Nc1ncccn1 do in these assays?
MCF10A rerep: 21µM*; SW480 rereplic: 23%; KB-3-1 cytotox: inactive; KB-V1 MDR tox: inactive; PTAP TSG101 blk: -2%; RGS4 inhibitor: -2%

How did Cc1ccc(S(=O)(=O)N(CC(=O)NCc2ccco2)Cc2ccccc2F)cc1 do in these assays?
MCF10A rerep: -1%; SW480 rereplic: -26%; KB-3-1 cytotox: inactive; KB-V1 MDR tox: 8.2µM*; PTAP TSG101 blk: -1%; RGS4 inhibitor: -11%

How did COC(=O)C1=CN(c2cc(C)cc(C)c2)C=C(C(=O)OC)C1c1cccc(F)c1 do in these assays?
MCF10A rerep: 3.7µM*; SW480 rereplic: inconclusive; KB-3-1 cytotox: inactive; KB-V1 MDR tox: inconclusive; PTAP TSG101 blk: -4%; RGS4 inhibitor: -4%

Results for COc1ccc(NC(=O)C2Cc3ccccc3C(=O)O2)cc1 (configuration not stated) ?
MCF10A rerep: 9%; SW480 rereplic: 1%; KB-3-1 cytotox: inactive; KB-V1 MDR tox: inactive; PTAP TSG101 blk: -2%; RGS4 inhibitor: -1%

What do the screens show for `O=C(CN1CCN(c2ccccn2)CC1)N1c2ccccc2CCc2ccccc21`?
MCF10A rerep: 14%; SW480 rereplic: 11%; KB-3-1 cytotox: inactive; KB-V1 MDR tox: 5.8µM*; PTAP TSG101 blk: 0%; RGS4 inhibitor: 7%

What do the screens show for `COCc1c(Br)c(C)nc(OCC(=O)N/N=C/c2ccc(C)o2)c1C#N`?
MCF10A rerep: 0.73µM*; SW480 rereplic: 8%; KB-3-1 cytotox: inactive; KB-V1 MDR tox: inconclusive; PTAP TSG101 blk: -12%; RGS4 inhibitor: -5%

How did CO/N=C/c1ccc(N2CCN(C(=O)c3ccc(F)cc3)CC2)c([N+](=O)[O-])c1 do in these assays?
MCF10A rerep: 18%; SW480 rereplic: -3%; KB-3-1 cytotox: inactive; KB-V1 MDR tox: 16µM*; PTAP TSG101 blk: -4%; RGS4 inhibitor: 29%

How did Cc1ccc(-n2nnnc2CNC(=O)c2ccccc2F)cc1C do in these assays?
RGS4 inhibitor: 9%

How did Cn1c(=O)cc(OCCCC(=O)Nc2ccc(F)cc2)c2ccccc21 do in these assays?
KB-3-1 cytotox: inactive; KB-V1 MDR tox: inconclusive; RGS4 inhibitor: -1%

What do the screens show for `CCCCCOC(=O)c1cc(=O)[nH]c2ccccc12`?
MCF10A rerep: inconclusive; SW480 rereplic: -1%; KB-3-1 cytotox: 8.2µM*; KB-V1 MDR tox: 2.3µM*; PTAP TSG101 blk: -1%; RGS4 inhibitor: 3%

How did COc1ccc(C(=O)/C=C2\Sc3ccccc3N2C)cc1 do in these assays?
MCF10A rerep: inconclusive; SW480 rereplic: inconclusive; KB-3-1 cytotox: inactive; KB-V1 MDR tox: inconclusive; PTAP TSG101 blk: -4%; RGS4 inhibitor: 9%

What do the screens show for `O=C(Nc1ccccc1)N1CCCC(c2nc(-c3ccc(F)cc3)no2)C1` (configuration not stated)?
MCF10A rerep: 1%; SW480 rereplic: 2%; KB-3-1 cytotox: inactive; KB-V1 MDR tox: inconclusive; PTAP TSG101 blk: 1%; RGS4 inhibitor: 19%

What do the screens show for `Cc1csc2nc(O)c(C(=O)NCCCc3ccccc3)c(=O)n12`?
MCF10A rerep: 1%; SW480 rereplic: -1%; KB-3-1 cytotox: inconclusive; KB-V1 MDR tox: 16µM*; PTAP TSG101 blk: -2%; RGS4 inhibitor: -19%

Results for Cc1ccc2c(c1)/C(=N/OS(=O)(=O)c1ccccc1)CCS2 ?
MCF10A rerep: -179%[0.0737 µM]; SW480 rereplic: -4%; KB-3-1 cytotox: inactive; KB-V1 MDR tox: inconclusive; PTAP TSG101 blk: -4%; RGS4 inhibitor: -13%

How did COc1ccc(/C=C/C(=O)NC(=S)Nc2ccccc2C(=O)NC2CCCCC2)cc1 do in these assays?
MCF10A rerep: 18µM*; SW480 rereplic: 4.1µM*; KB-3-1 cytotox: inactive; KB-V1 MDR tox: inconclusive; PTAP TSG101 blk: -5%; RGS4 inhibitor: -5%
